Screens (PubChem)
A selection: hits, their analogues and other compounds. The true share with any hit is near 2.7%.
IDE cell inh: cellular human IDE inhibition; hit rate 0.41% among 320,000; inhibition, % at 5.59 µM; HEK cells, FAbetaB cleavage, fluorescence polarization; P14735;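 active = percent inhibition above the average of all tested compounds plus 3 SD, set per screening campaign, cut at about 16% in these data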;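 also: IDE supplied by intact live HEK cells; FP after avidin binding of uncleaved biotin substrate so inhibition keeps polarization high; 0% = DMSO wells and 100% = 60 µM reference IDE inhibitor Ii1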
ANO1 block: inhibitors of mouse TMEM16A calcium-activated chloride channel; hit rate 1.2% among 310,000; normalized B-score (activity score, 25-100; higher = stronger inhibition) at 10 µM; Q8BHY3; HEK293 TMEM16A/YFP iodide influx fluorescence, ionomycin; AID 588511;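 active = ratio plate-corrected score three or more library SD toward inhibition, starting fluorescence score within five deviations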;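 also: score derived from kinetic fluorescence span divided by baseline fluorescence per well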
CHT block: human CHT choline transport inhibition | Q9GZV3 | CHT-expressing cells, membrane potential dye, choline response; active compounds read low | B-score at 10 µM | hit rate 0.86% among 310,000 | AID 488975;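 active = B-score over 3 SD under the library average, and starting fluorescence ratio not unusually high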;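 also: choline stimulus applied at its EC90 after an EC20 pre-addition; B-score computed on integrated fluorescence ratio after choline addition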
Target sequence (Q9GZV3 whole entry, looked up): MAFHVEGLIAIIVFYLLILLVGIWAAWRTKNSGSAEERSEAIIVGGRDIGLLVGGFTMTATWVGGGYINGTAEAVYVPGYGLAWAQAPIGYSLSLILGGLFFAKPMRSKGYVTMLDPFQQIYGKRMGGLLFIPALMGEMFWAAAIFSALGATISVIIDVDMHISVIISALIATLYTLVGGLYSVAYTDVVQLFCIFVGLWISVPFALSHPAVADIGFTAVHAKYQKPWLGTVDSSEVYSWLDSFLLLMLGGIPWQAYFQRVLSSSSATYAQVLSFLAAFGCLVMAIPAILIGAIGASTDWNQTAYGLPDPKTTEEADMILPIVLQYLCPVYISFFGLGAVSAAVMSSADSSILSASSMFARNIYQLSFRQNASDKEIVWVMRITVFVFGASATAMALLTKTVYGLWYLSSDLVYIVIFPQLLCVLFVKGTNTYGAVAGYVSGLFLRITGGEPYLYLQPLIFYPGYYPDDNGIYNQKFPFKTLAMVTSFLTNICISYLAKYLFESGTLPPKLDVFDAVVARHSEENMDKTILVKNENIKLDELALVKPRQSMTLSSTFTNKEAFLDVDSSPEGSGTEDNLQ
IDE cell activ: activators of human insulin-degrading enzyme in cells | HEK cells, FAbeta-B cleavage, fluorescence polarization; 0% vehicle, 100% cell-free pure enzyme wells | activation, % at 5.96 µM | hit rate 0.073% among 340,000;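 active = activation above the mean of all tested compounds plus 3 SD, set per screening campaign, cut at about 17% in these data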
ANO1 activ: mouse TMEM16A channel activation, primary screen. HEK293 TMEM16A/YFP-H148Q/I152L, iodide quench fluorescence; active compounds read low. Q8BHY3. AID 623877. B-score at 10 µM. hit rate 0.3% among 340,000;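 active = fluorescence-ratio B-score plate-corrected deviation score at least 3 library SD below zero, with starting fluorescence score within 5 deviations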;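 also: channel opened by trigger with iodide after compound preincubation; score built on the fluorescence ratio of max minus min over baseline; more negative score means more quench and so TMEM16A activation or potentiation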
CHT PAM: allosteric activators of human choline transporter CHT. Q9GZV3. CHT-expressing cells, membrane potential dye, choline EC20; active compounds read high; LV-AA mutant CHT in HEK293 cells. B-score at 10 µM. hit rate 0.49% among 310,000;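 active = initial fluorescence not abnormally high and integrated response B-score, plate-corrected, over 3 SD above library mean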
The depositor's hits bear a star; i = inactive; . = not tested or not shown.

SMILES | IDE cell inh | ANO1 block | CHT block | IDE cell activ | ANO1 activ | CHT PAM
COc1cc(/C=N/NC(=O)Nc2ccccc2)ccc1OC(C)=O | 5.8 | i | i | -1.0 | i | i
C#CCOCCOCCOCCNc1nc(N2CCN(C(=O)CCCCCCCCCCNC(=O)[C@H](CCCCN)n3cc(C)nn3)CC2)nc(N2CCN(C(=O)CCCCCCCCCCNC(=O)[C@H](CCCN=C(N)N)n3cc(C[C@@H](C)CC)nn3)CC2)n1 | 4.0 | 100* | i | . | . | i
CCOC(=O)C1=C(COC(=O)CCc2ccc(CC)cc2)NC(=O)NC1C (configuration not stated) | 1.1 | . | . | 2.6 | i | .
CCn1c(SCC(=O)NCc2ccccc2)nc2ccccc2c1=O | 1.4 | i | i | 0.4 | i | i
CC(C)N(C)Cc1cn(C)nc1-c1ccc(Oc2ccccc2)cc1 | 1.9 | i | i | 6.7 | i | i
O=Cc1nccc2ccccc12 | . | . | . | 3.7 | -6.51* | .
Clc1cccc(-c2nnc(SC/C=C/c3ccccc3)n2Cc2ccco2)c1 | -0.2 | i | i | -10.6 | i | 7.3*
Cn1c(SCC(=O)NC2(C#N)CCCCC2)nnc1-c1cccnc1 | 1.8 | i | i | -1.2 | i | i
CCCC[C@@H]1CNCCN1CCc1cc(C(F)(F)F)cc(C(F)(F)F)c1 | 4.8 | i | i | 4.9 | i | i
COC(=O)c1sc(N2C(=O)C(O)=C(C(=O)c3ccc(C)o3)C2c2cccs2)nc1C (configuration not stated) | 2.0 | i | -5.84* | 4.2 | i | i
CC1(C)CC2CC(C)(CN2/C=C2/CCCCC2=O)C1 (configuration not stated) | 3.7 | i | i | 3.1 | i | i
FC(F)(F)c1cc(CCN2CCNC[C@@H]2CC2CCCCC2)cc(C(F)(F)F)c1 | -3.5 | . | . | 22.9* | i | .
CN(C(=O)/C(N=Nc1cccc(C(F)(F)F)c1)=C(\O)C(F)(F)F)c1ccccc1 | -1.6 | 100* | i | 3.0 | i | i
CCCN(CCC)C(=O)Cn1c(=O)c2ccccc2n2c(=S)sc(-c3ccccc3C)c12 | 2.3 | i | i | 3.5 | -7.63* | i
Cc1c(CCOC(=O)CC23CC4CC(CC(C)(C4)C2)C3)sc[n+]1CC(=O)c1ccccc1 | -3.5 | 100* | i | 8.2 | i | i
Cn1c(N2CCN(c3ccccn3)CC2)nc2c1c(=O)n(Cc1ccc(Cl)cc1)c(=O)n2C | 3.1 | 100* | i | 5.6 | i | i
COc1cccc(CNC(=O)N2CCN(c3ccccc3)CC2)c1 | -0.6 | i | i | -0.6 | i | i
O=C(Nc1ncc([N+](=O)[O-])s1)c1ccccc1Br | -0.6 | 100* | i | 0.1 | i | i
COc1ccc(NS(=O)(=O)c2cc(NC(=O)CCc3ccc(OC)c(OC)c3)ccc2N2CCOCC2)cc1 | . | . | . | -2.8 | i | .
Cn1cc[nH]c1=S | . | . | . | -3.8 | -12.6* | .
CN(C)S(=O)(=O)N1CCN(CC(O)COc2ccc3cc(Br)ccc3c2)CC1 (configuration not stated) | 5.7 | i | i | -12.1 | i | i
C/C(=N\NC(=O)c1nn(C)cc1Cl)c1ccncc1 | 2.0 | i | i | 3.6 | i | i
CS(=O)(=O)N1CCCC(C(=O)Nc2ccc(F)c(F)c2)C1 (configuration not stated) | 1.9 | . | . | -3.6 | i | .
CN(C)S(=O)(=O)c1cccc(-c2nnc(SCc3ccc4c(c3)OCCO4)o2)c1 | 5.8 | i | i | 5.2 | -17.4* | i
COc1ccc(-c2sc3ccccc3c2C#CCCO)cc1 | -3.4 | i | i | 2.5 | i | i
SMILES | IDE cell inh | ANO1 block | CHT block | IDE cell activ | ANO1 activ | CHT PAM
COc1ccccc1C(=O)NC(CCSC)C(=O)NCc1ccncc1 (configuration not stated) | -2.1 | . | . | -1.2 | i | .
CN(C)Cc1c(C(=O)N/N=C/c2ccco2)nnn1-c1nonc1N | 5.3 | i | i | 1.1 | i | i
CCOC(=O)c1cnc2ccc(OCC)cc2c1NCc1ccccc1 | 1.1 | 100* | i | 2.3 | i | i
COc1ccc(N2CCN(C(=O)CN3C(=O)NC4(CCCCCC4)C3=O)CC2)cc1 | -0.4 | . | . | 4.8 | i | .
CCn1c(SCC(=O)Nc2nc(-c3ccc(C)cc3)cs2)nnc1-c1ccccc1O | 6.4 | i | i | -6.6 | i | i
O=C(O)C(Cc1ccccc1N(CCO)CCO)N1C(=O)c2ccccc2C1=O (configuration not stated) | . | . | . | -2.5 | i | .
O=C(NC1CCCCC1)NS(=O)(=O)c1ccc2c(c1)CCC2 | . | . | . | -2.9 | i | .
CCOC(=O)c1cnc(-n2nc(C)cc2C)nc1NCc1ccccc1 | 1.4 | 100* | i | 6.0 | i | i
O=C(CCc1ccc(S(=O)(=O)N2CCOCC2)cc1)Nc1nc(COc2ccccc2)cs1 | -0.5 | 25* | i | -5.4 | i | i
O=C(NNC(=O)C(Cl)Cl)c1cnn(-c2ccccc2)c1C(F)(F)F | -1.7 | i | i | -2.9 | i | i
COc1ccc(CNCCc2ccc(Cl)cc2)cc1OCc1ccccc1 | 9.8 | 100* | i | -1.4 | i | i
CCNC(=O)CSc1nc2cc(S(=O)(=O)Nc3ccc(OC)cc3)ccc2o1 | -4.3 | i | i | 3.6 | i | i
Cn1cc(C(c2ccccc2OCC(=O)O)c2cn(C)c3ccccc23)c2ccccc21 | 10.6 | 25* | i | 2.1 | i | i
CCc1cccc(NC(=O)CN(c2ccc(C)cc2)S(=O)(=O)c2c(C)noc2C)c1 | -0.5 | i | i | 6.1 | i | i
CCOC(=O)Cc1nn(Cc2nc(-c3ccc(C)cc3)cs2)c(=O)c2ccccc12 | -1.1 | 25* | i | -3.0 | i | i
CCc1c(C(=O)NNC(=O)Nc2ccc3c(c2)OCO3)csc1C | . | i | i | -0.2 | i | i
COc1cccc(CN(C)C(=O)c2ccc(COc3ccc(Cl)cc3)cc2)c1OC | 10.0 | i | i | -2.3 | i | i
O=c1[nH]c(-[n+]2ccc3ccccc3c2)c(/C=N/N=C(\[O-])c2ccccc2)s1 | -3.9 | i | i | -0.5 | -11.5* | i
CCN1C(=O)/C(=C\c2ccc(F)cc2)N=C1SCC(=O)NCc1ccco1 | -2.1 | i | i | 5.6 | i | i
CCN(CC)CCN(Cc1cc2cc(C)cc(C)c2[nH]c1=O)C(=S)NCc1ccco1 | 8.0 | i | i | 0.0 | i | i
Cc1cccc(C(=O)NC(=S)NNC(=O)c2ccc(Cl)cc2)c1 | -1.3 | 25* | i | -3.1 | i | i
N=c1n(CCN2CCCCC2)c2ccccc2n1CC(O)COc1ccccc1 (configuration not stated) | 0.7 | i | i | 0.2 | i | 7.17*
C#CCOCCOCCOCCNc1nc(N2CCN(C(=O)CCCCCCCCCCNC(=O)[C@H](CCCCN)n3cc(C[C@@H](C)CC)nn3)CC2)nc(N2CCN(C(=O)CCCCCCCCCCNC(=O)[C@@H]([C@H](C)O)n3cc(C)nn3)CC2)n1 | -6.4 | i | i | 33.7* | -17.7* | i
